The sample as a whole holds a higher share of hits than the screen did.
RBX1-CUL1 inh: blocks human RBX1-Cullin-1 di-ubiquitin formation; inhibition, % at 10 µM; in vitro K48 di-Ub FRET, acceptor:donor ratio, 45 min; hit rate 0.6% among 140,000; in the data active = inhibition above about 25%
Target sequence (P62877 whole entry, looked up): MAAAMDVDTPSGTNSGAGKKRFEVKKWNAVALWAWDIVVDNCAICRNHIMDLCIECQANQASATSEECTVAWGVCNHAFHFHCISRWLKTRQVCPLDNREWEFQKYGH
Target sequence (Q13616 whole entry, looked up): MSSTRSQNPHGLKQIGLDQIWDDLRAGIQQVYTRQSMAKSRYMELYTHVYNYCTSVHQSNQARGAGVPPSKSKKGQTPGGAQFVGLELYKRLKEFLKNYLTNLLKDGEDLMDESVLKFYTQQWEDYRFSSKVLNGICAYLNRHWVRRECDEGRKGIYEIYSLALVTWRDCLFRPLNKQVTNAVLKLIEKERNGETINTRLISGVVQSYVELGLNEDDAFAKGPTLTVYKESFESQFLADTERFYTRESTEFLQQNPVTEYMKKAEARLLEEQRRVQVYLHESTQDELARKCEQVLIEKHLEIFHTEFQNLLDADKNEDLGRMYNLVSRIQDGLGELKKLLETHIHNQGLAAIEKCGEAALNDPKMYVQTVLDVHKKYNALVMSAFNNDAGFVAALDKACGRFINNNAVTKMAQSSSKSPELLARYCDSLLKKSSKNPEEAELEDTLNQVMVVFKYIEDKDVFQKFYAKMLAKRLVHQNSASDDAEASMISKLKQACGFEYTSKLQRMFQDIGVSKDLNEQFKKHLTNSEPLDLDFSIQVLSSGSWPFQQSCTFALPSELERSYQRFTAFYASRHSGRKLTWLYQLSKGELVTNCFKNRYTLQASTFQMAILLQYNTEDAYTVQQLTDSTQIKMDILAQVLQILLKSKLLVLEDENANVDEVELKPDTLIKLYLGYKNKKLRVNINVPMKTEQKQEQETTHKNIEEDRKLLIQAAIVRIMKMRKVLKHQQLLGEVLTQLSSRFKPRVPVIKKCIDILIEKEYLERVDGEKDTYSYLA
Numbers without * were called inactive.

SMILES	RBX1-CUL1 inh
Cc1ccccc1C(=O)N1CCN(c2ccc(NC(=O)c3ccccc3Br)cc2)CC1	4.2
CCOC(=O)C1=C(C)N=c2s/c(=C/c3ccc(I)cc3)c(=O)n2C1c1ccc2c(c1)OCO2 (stereo not given)	-7.7
Cc1c(CC(=O)NCC(N)=O)c2c(n1CCc1ccccc1)CCCC2=O	9.2
CCOC(=O)c1ccc(-c2ccc(/C=C3/C(=O)NN(c4ccc(C)cc4)C3=O)o2)cc1	5.6
CCCSC1=NC(=O)C2C(=N1)NC(=O)CC2c1ccc(O)c(OCC)c1 (stereo not given)	-11.9
O=C1Nc2ccc(Br)cc2C1=Cc1nc2ccccc2c(=O)n1Cc1ccccc1	-4.1
CC(C)N(C)Cc1nnnn1CC(=O)N1CCC(c2ccccc2Cl)C1 (stereo not given)	-8.0
Cc1cc(C)n(-c2nnc(Nc3ccc(Br)cc3)nn2)n1	0.6
CCCN1C(=O)/C(=C\c2nc3ccccc3c(=O)n2CC)c2cc(Br)ccc21	8.6
Cc1c(C(=O)O)ccc2c1N[C@@H](c1ccc(F)cc1)[C@H]1CC=C[C@@H]21	76.0*
Cc1cccc2c(C(=O)N(C)C)cc(-c3cnn(C4CCN(C)CC4)c3)nc12	1.8
Cc1ccc(OCC(=O)Nc2ccccc2Cl)c(C)c1	-0.5
O=C(Nc1cccc(N2CCC(NCCC(c3ccc(F)cc3)c3ccco3)CC2)c1)c1ccncc1 (stereo not given)	0.6
CCN1CC=C2C(C#N)C(=N)C(C#N)(C#N)C(c3cccc(F)c3)C2C1 (stereo not given)	46.6*
CCc1nnc2sc(Cc3c(F)cccc3Cl)nn12	3.9
COc1ccccc1OCC(=O)Nc1ccc(S(=O)(=O)N2CCc3ccccc32)cc1	-1.9
Cc1ccc(N2C(=O)/C(=C/c3cc(C)n(-c4cccc(C(=O)O)c4)c3C)C(=O)N(C)C2=S)cc1	33.8*
Cc1c(C(=O)NC(C)c2ccc(Cl)cc2)cnn1-c1ccccc1 (stereo not given)	-3.6
CN(c1cccc(NS(=O)(=O)c2cc(Cl)ccc2Cl)c1)S(C)(=O)=O	4.4
CCOC(=O)Cn1c(C)c(C)n2c3c(=O)n(CC)c(=O)n(C)c3nc12	4.8
O=C1SC(SCc2ccccc2)=N/C1=C\c1cccc(OCc2ccccc2)c1	-3.6
Cc1sc(NC(=O)C2CCCO2)c(C(N)=O)c1-c1ccc(C(C)C)cc1 (stereo not given)	11.6
CCCCOC(=O)C1=C(C)N(C)C(=O)NC1c1cc(OC)ccc1OC (stereo not given)	-1.9
CC(NC(=O)NNC(=O)c1ccccc1)(C(F)(F)F)C(F)(F)F	-3.4
Cc1c(CC(=O)NCc2ccon2)c2c(n1CCc1ccccc1)CCCC2=O	28.9*
SMILES	RBX1-CUL1 inh
COc1ccccc1NC(=O)C1C(C)=Nc2ncnn2C1c1cccn1C (stereo not given)	7.2
COC(=O)c1cc(Br)ccc1Cl	4.1
O=C(Cc1nc2ccccc2oc1=O)c1ccc(Cl)cc1	8.8
CCc1cccc2c1=NC(=O)C=2c1sc(Nc2cccc(Cl)c2)nc1O	-6.7
CCC(C)NC(=O)c1c2c(nc3ccccc13)C(=O)N(C1CCCCC1)C2 (stereo not given)	-1.0
CCC(Oc1ccc(OC)cc1)C(=O)N1CCN(c2ccccc2)CC1 (stereo not given)	5.0
Cc1ccc(-c2nn3c(N)c(C#N)nnc3c2Cl)cc1	94.1*
Cc1cccc(N2NC(=O)/C(=C/c3ccc(-c4ccc(Cl)c(C(=O)O)c4)o3)C2=O)c1	2.7
COc1ccc(S(=O)(=O)N=C2C=C(Sc3ccc(C)cc3)C(=O)c3ccccc32)cc1	-13.7
CCOC(=O)C1=C(C)N(C(=O)c2ccccc2)C(SC)=NC1c1cc(Cl)cc(Cl)c1 (stereo not given)	-3.5
Cc1cc(CN2CC[C@@H](N3CCCCCC3)[C@H](O)C2)n[nH]1	-2.0
Nn1c(=S)[nH]nc(/C=C/c2ccco2)c1=O	95.9*
CSc1ccc(C(=O)/C=C/c2ccccc2)cc1	2.8
COC(=O)c1c(-c2ccccc2)c2ccc3c(-c4ccccc4)cc4cccc1n4c32	-3.4
O=C(O)C1CC(c2ccc(Br)cc2)=Nc2ccccc2S1 (stereo not given)	9.4
COc1ccc(-c2[nH]nc3c2C(c2ccc(Br)cc2)C(C#N)C(=N)O3)cc1 (stereo not given)	13.7
O=S(=O)(NC1CCCCC1)c1ccc(Cl)c(S(=O)(=O)NC2CCCCC2)c1	4.9
CCCN=C1N/C(=C\c2ccccc2)C(=O)N1c1ccc(Cl)cc1	1.7
COCCNC(=O)c1ccc(OC)c(Br)c1	-8.3
COc1c(Cl)cc2c(c1Cl)NC(=O)C(Cl)(Cl)C2=O	45.5*
O=C(c1nc2ccc(Cl)cn2c1CN1CCCCCC1)N1CCc2ccccc2C1	11.4
Cc1nc2sc(C)c(C)c2c(-c2ccccc2)c1-c1ccccc1	1.4
O=c1oc2c(cc(NS(=O)(=O)c3ccc(Br)cc3)c3ccccc32)s1	2.3
Fc1ccccc1C1Nc2ccc3ccccc3c2C2C=CCC21 (stereo not given)	-7.2
O=C1CN(C(=O)c2ccc3oc(Cc4ccc(Cl)cc4)nc3c2)CCN1	-0.2
SMILES	RBX1-CUL1 inh
O=C(CN1CCN(C2CCCCC2)C(=O)C1=O)Nc1ccc(Cl)cc1	-8.7
COc1ccc(OC)c2c(OC)c3ccccc3c(OC)c12	51.6*
O=C(c1ccc(N2CCC(NCc3scnc3-c3ccccc3)CC2)cc1)N1CCOCC1	-9.0
CC(C)(C)c1ccc(S(=O)(=O)Nc2ccc(Cl)cc2Cl)cc1	-2.2
CCSC1=N/C(=C\c2ccc(C(=O)O)cc2)C(=O)S1	3.4
CC1=NN(c2ccccc2)C(=O)C1C(c1ccccc1C(=O)O)C1C(=O)N(c2ccccc2)N=C1C (stereo not given)	-3.3
CCCN1CC=C2C(C#N)C(=N)C(C#N)(C#N)C(c3cccc(Br)c3)C2C1 (stereo not given)	-0.8
CNC(=O)c1ccccc1NC(=O)Nc1ccc(Cl)cc1	10.6
COc1cc(OC)c([N+](=O)[O-])cc1/C=C1\C(=O)NC(=S)N(C)C1=O	-7.0
CC1(C)OC2OC(C(O)c3cc(O)c4c(c3O)C(=O)c3ccccc3C4=O)C(C)(O)C2O1 (stereo not given)	64.5*
Cc1ccc(-c2nn3c(-c4ccc(C)cc4)nnc3c3ccccc23)cc1	3.2
O=C1CCC(=O)N1c1cccc(-c2nc3cc(Cl)ccc3c(=O)o2)c1	0.6
C(=C\c1cccnc1)/c1ccc(/C=C/c2cccnc2)cc1	-0.4
O=c1/c(=C/c2ccccc2O)sc2n1C(c1cccs1)C1=C(N=2)c2ccccc2CC1 (stereo not given)	-6.4
O=c1c(SCc2ccc(Cl)cc2Cl)c(SC2CCCCO2)cnn1-c1ccccc1 (stereo not given)	-0.3
Cc1ccc(C(O)C#CC23CC4CC(CC(C4)C2)C3)o1 (stereo not given)	99.2*
CCOC(=O)C1=C(C)N=c2s/c(=C/c3ccccc3O)c(=O)n2C1c1ccc2c(c1)OCO2 (stereo not given)	-6.1
CCOC(=O)C1CCN(S(=O)(=O)c2ccc(OCC)cc2)CC1	5.7
Cc1cc(C(=O)O)ccc1-n1c(C)ccc1C	99.5*
Cc1ccc2c(c1)C(=O)C(=O)N2CN1CCCCC1	-11.0
C#Cc1cccc(C(=O)N2CCC3(CC2)c2ccccc2[C@@H](NC(=O)CC)[C@@H]3OCc2cccnc2)c1	-9.1
O=C(NNC(=O)c1cc2cc(Br)ccc2oc1=O)c1ccncc1	5.4
CCCOc1cccc(C(=O)N2CCN(c3ccc(OC)cc3)CC2)c1	-0.2
Oc1c(Cl)c(Cl)c2c(c1Cl)CC(Nc1ccc3ncccc3c1)O2 (stereo not given)	81.3*

Screening results from PubChem.
